According to PubChem BioAssay:

Assay: reversal of MRP1-mediated doxorubicin resistance, pilot screen, H69AR cells, doxorubicin co-treatment (AID 601)
Conditions: H69AR cells + 2 uM doxorubicin, CellTiter-Glo, 72 h; measured here: viability with 2 uM doxorubicin; at 10 µM; stronger effect = lower value

SMILES	viability [%]
O=c1c2c3nc4ccccc4nc3n(CC3CCCO3)c2ncn1CCc1ccccc1 (stereo not given)	31.8
COc1ccc(CC(NC(C)=O)C(=O)NC2CCN(C(=O)Nc3ccc(C#N)cc3)CC2)cc1OC (stereo not given)	97.3
O=S(=O)(c1ccc(Br)s1)N1CCCCC1	91.1
C/C(N)=C(/C#N)C(=O)COC(=O)c1cc(C)n(-c2ccc(F)cc2)c1C	98.2
COc1cccc(Nc2cc(C)nc3ccccc23)c1	75.4
O=S(=O)(c1ccc(-c2csc(-c3cccnc3)n2)cc1)N1CCCCC1	83
O=C(O)CCc1ccc(-c2ccc(Br)cc2)n1CC(=O)O	98
COc1ccc(N(CC(=O)NC2CCCC2)C(=O)Cn2nnc(-c3ccc(C)cc3)n2)cc1	93.1
CCOc1cc(C(=O)N(C)c2ccccc2)cc(OCC)c1OCC	90.7
COc1ccc(C(=O)Nc2ccc(C)cn2)c(OC)c1	74.2
CN(C)c1nc(SCCOC(=O)c2ccccc2)nc(N(C)C)n1	85
NC(=O)C1CCN(CC(=O)N2c3ccccc3CCc3ccccc32)CC1	92.3
CCCC(c1nnnn1Cc1ccc(OC)cc1)N1CCN(c2ccccc2OC)CC1 (stereo not given)	95.7
CCN1C(=O)c2cccc3c(NC(=O)c4ccc5c(c4)OCCO5)ccc1c23	72.5
CCN1C(=O)Cc2cc(S(=O)(=O)N3CCOCC3)ccc21	100
CCOc1ccccc1NC(=O)CN(c1ccc(C)cc1)S(=O)(=O)c1c(C)noc1C	90.1
O=C(OCCCN1CCCC1)C1(c2ccccc2)CCCC1	82.2
COCCn1c(NCc2ccc(C)cc2)nc2c1c(=O)[nH]c(=O)n2C	99.5
CCCN1C2CCCC1CC(NC(=O)Nc1cccc(C(C)=O)c1)C2 (stereo not given)	96.5
O=C(COC(=O)c1ccccc1O)Nc1ccc(OC(F)F)cc1	90.5

Same assay, conditions: H69AR cells, CellTiter-Glo, 72 h; compound alone cytotoxicity; at 10 µM

SMILES	viability [%]
COc1ccc(-c2noc(COc3ccc4ccccc4c3Br)n2)cc1OC	80.8
CC(=O)c1ccc(NC2OC(C)C(O)C(O)C2O)cc1 (stereo not given)	91.3
CSc1nc(C)cc(OCC(=O)N2CCOCC2)n1	92.7
O=C(CCCn1c(=S)[nH]c2ccccc2c1=O)N1CCCCC1	96.8
CN(C(=O)c1ccccn1)c1nnc(-c2ccncc2)s1	108
CC(C)(C)OC(=O)N1CC(O)CC1C(=O)OCC(=O)c1ccc(Cl)cc1 (stereo not given)	84
Cc1csc(SCc2nc3sc4c(c3c(=O)[nH]2)CCC4)n1	87.8
CCC(C)NC(=O)CC1Oc2ccc(C)cc2NC1=O (stereo not given)	91.7
CCSc1nc(C)nc2c1oc1ccccc12	97.7
CC1=C(C)[N+](=O)C2CCCCC2N1[O-] (stereo not given)	94.4
O=c1[nH]c2c(s1)C(c1ccco1)C1C3CCC(C3)C1S2 (stereo not given)	78.8
CC1CCCCC1NC(=O)C1CCN(C(=O)NC2CCCCC2)CC1 (stereo not given)	102
COc1cccc(OC)c1C(=O)N1CCN(S(=O)(=O)c2ccc(C)cc2)CC1	91.4
Cc1nnc(SCc2cc(=O)[nH]c(N3CCCCC3)n2)s1	94.1
CCc1[nH]nc2c1C(c1cccc(OC(=O)N3CCOCC3)c1)C(C#N)=C(N)O2 (stereo not given)	89.5
CS(=O)(=O)c1ccc2nc(NC(=O)c3cccs3)sc2c1	45
COc1ccc(C(=O)N2CCN(S(=O)(=O)c3cc(Cl)ccc3OC)CC2)cc1	103
COC(=O)c1cccc(NC(=O)Cc2coc3cc(OC)ccc23)c1	94.2
CCOC(=O)N1CCN(C(=O)CN2C(=O)COc3ccc(C)cc32)CC1	94.2
CCNc1nc(N2CCCCC2)nc(-n2nnc(C(=O)OCC)c2C)n1	95.7

SMILES	viability [%]
O=c1c2c3nc4ccccc4nc3n(CC3CCCO3)c2ncn1CCc1ccccc1 (stereo not given)	70.4
COc1ccc(CC(NC(C)=O)C(=O)NC2CCN(C(=O)Nc3ccc(C#N)cc3)CC2)cc1OC (stereo not given)	94.2
O=S(=O)(c1ccc(Br)s1)N1CCCCC1	94
C/C(N)=C(/C#N)C(=O)COC(=O)c1cc(C)n(-c2ccc(F)cc2)c1C	98.1
COc1cccc(Nc2cc(C)nc3ccccc23)c1	74.4
O=S(=O)(c1ccc(-c2csc(-c3cccnc3)n2)cc1)N1CCCCC1	84.2
O=C(O)CCc1ccc(-c2ccc(Br)cc2)n1CC(=O)O	101
COc1ccc(N(CC(=O)NC2CCCC2)C(=O)Cn2nnc(-c3ccc(C)cc3)n2)cc1	89.1
CCOc1cc(C(=O)N(C)c2ccccc2)cc(OCC)c1OCC	89.2
COc1ccc(C(=O)Nc2ccc(C)cn2)c(OC)c1	85.4
CN(C)c1nc(SCCOC(=O)c2ccccc2)nc(N(C)C)n1	101
NC(=O)C1CCN(CC(=O)N2c3ccccc3CCc3ccccc32)CC1	93.9
CCCC(c1nnnn1Cc1ccc(OC)cc1)N1CCN(c2ccccc2OC)CC1 (stereo not given)	90
CCN1C(=O)c2cccc3c(NC(=O)c4ccc5c(c4)OCCO5)ccc1c23	52.2
CCN1C(=O)Cc2cc(S(=O)(=O)N3CCOCC3)ccc21	98
CCOc1ccccc1NC(=O)CN(c1ccc(C)cc1)S(=O)(=O)c1c(C)noc1C	81
O=C(OCCCN1CCCC1)C1(c2ccccc2)CCCC1	88.6
COCCn1c(NCc2ccc(C)cc2)nc2c1c(=O)[nH]c(=O)n2C	107
CCCN1C2CCCC1CC(NC(=O)Nc1cccc(C(C)=O)c1)C2 (stereo not given)	94.3
O=C(COC(=O)c1ccccc1O)Nc1ccc(OC(F)F)cc1	93.2
